A selection: hits, their analogues and other compounds. The true share with any hit is near 3.5%.
GPR151 activ – activators of human GPR151; Q8TDV0; PathHunter beta-arrestin GPR151 cells, luminescence; activation, % at 11.2 µM; 650,000 tested, 1% active; in the data active = activation above about 4.9%;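 also: 0% = median of compound wells and 100% = cells with positive control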
Target sequence (Q8TDV0 whole entry, looked up): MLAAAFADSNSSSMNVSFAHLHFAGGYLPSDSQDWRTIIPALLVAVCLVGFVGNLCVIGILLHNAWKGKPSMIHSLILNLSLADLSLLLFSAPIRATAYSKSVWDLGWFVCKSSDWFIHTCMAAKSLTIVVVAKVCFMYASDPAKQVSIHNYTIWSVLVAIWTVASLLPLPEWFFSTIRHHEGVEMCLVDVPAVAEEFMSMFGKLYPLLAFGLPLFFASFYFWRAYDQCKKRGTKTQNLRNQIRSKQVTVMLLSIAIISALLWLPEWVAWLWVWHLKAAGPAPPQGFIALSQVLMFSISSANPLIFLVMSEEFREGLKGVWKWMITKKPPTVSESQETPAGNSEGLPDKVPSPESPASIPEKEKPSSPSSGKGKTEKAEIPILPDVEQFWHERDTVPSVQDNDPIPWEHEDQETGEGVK
TEAD-YAP inh – TEAD-YAP interaction inhibition; HEK-TIYL cells, TEAD-Gal4/YAP UAS-luciferase luminescence; inhibition, % at 9.12 µM; 640,000 tested, 1.4% active; AID 1259422; in the data active = inhibition above about 32%;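 also: 0% = median of test compound wells and 100% = reference inhibitor wells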
FBW7 act – human FBW7 E3 ligase activation, primary screen | 650,000 tested, 0.13% active | normalized activity (activation), % at 26.1 µM | AID 1259310 | AlphaScreen FBW7–phospho-cyclin E peptide binding, activator screen | Q969H0; in the data active = normalized activity above about 1.9%;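 also: purified mutant Fbw7 with reduced substrate affinity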
MITF inh – human MITF inhibition, primary screen. O75030. AlphaScreen MITF homodimerization, bead proximity signal. inhibition, % at 2.6 µM. 650,000 tested, 0.91% active. AID 1259374; in the data active = inhibition above about 50%;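 also: 0% = vehicle wells with protein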
Active calls of the source: *; ! = a repeat was not active.

SMILES	GPR151 activ	TEAD-YAP inh	FBW7 act	MITF inh
CNC(=O)c1cc2c(=O)n3cccc(C)c3nc2n(Cc2ccncc2)c1=N	-0.8	0.1	0.0	19.1
COCCCN1C(=O)c2[nH]nc(-c3ccccc3O)c2C1c1ccc(C)cc1 (stereo not given)	-0.9	42.6*	0.0	-5.8
CC(=O)c1ccc(S(=O)(=O)N(C2=NCCCS2)c2ccc(F)cc2)cc1	-0.4	-7.8	0.0	-14.0
Cc1ccc(/C=C2\SC(=S)N(NC(=O)c3ccc(O)cc3)C2=O)o1	-1.9	6.3	-0.1	54.1*
c1ccc2c(NC3CC3)nc(N3CCCC3)nc2c1	-0.4	32.3*	0.6	3.4
CS(=O)(=O)c1ccc(-c2nnn(CC(=O)N3CCOCC3)n2)cc1	-0.2	2.5	0.7	1.3
Cc1cc(C2C(C#N)=C(N)N(c3ccccc3Cl)C3=C2C(=O)CCC3)c(C)s1 (stereo not given)	-2.1	4.0	0.3	6.6
O=c1c(-c2ccc(Cl)cc2)c(N2CCN(C3CCCC3)CC2)c1=O	-2.7	10.7	-0.1	4.4
O=C(O)C(=O)/C(=C\c1ccccc1)c1ccc2ccccc2n1	-2.4	-21.7	0.5	20.7
CC(C)OCCCNC(=O)c1cc2c(Cl)nc3ccccc3c2s1	0.1	-5.0	-0.1	22.4
O=C1c2ccccc2C(=O)N1N1C(=O)c2cccc3c([N+](=O)[O-])ccc(c23)C1=O	0.2	12.2	0.0	2.8
NC(=O)Nc1ccc(C(=O)OCC(=O)NC2CCCCC2)cc1	-0.7	33.6*	0.4	6.1
COc1ccc(CNC(=O)c2ccc3c(c2)CC(c2nc4ccc(-c5ccnc(N)n5)cc4[nH]2)CO3)cc1 (stereo not given)	1.4	11.6	7.5*	-1.9
O=c1[nH]c(N/N=C/c2ccccc2O)nc2ccccc12	-3.2	72.0*	-0.2	77.7*
Cc1ccc(OCC(=O)Nc2nccs2)c(C)c1	-7.7	93.3*	-0.3	4.8
Cc1cc(NCc2ccccc2)nc(Nc2ccc(N3CCOCC3)cc2)n1	-0.4	49.4*	-0.2	14.7
CC(C)(C)OC(=O)Nc1ccc(SCC(=O)O)cc1	0.9	82.7*	0.0	-6.6
O=[N+]([O-])c1cc(S(=O)(=O)N2CCOCC2)ccc1Sc1nnc2ccccn12	-0.8	6.5	0.4	7.9
CCCNc1nc(SC)nc2c1cnn2CCNC(=O)c1ccc(OC)cc1OC	1.5	36.0*	0.0	1.6
CC(=O)c1cccc(NC(=O)CN(c2ccccc2)S(C)(=O)=O)c1	-0.6	8.1	1.9*	-18.7
CCOCCCNC1CCN(c2nc(C)c3cc(OC)ccc3n2)CC1	0.6	48.7*	0.2	-4.8
CCCn1nc(C)cc1NC(=O)c1ncoc1-c1ccc(F)cc1	-0.5	3.4	0.3	12.1
FC(F)(F)c1cccc(CNc2ncnc3sccc23)c1	4.5	46.4*	0.0	-13.4
CC(C)(C)c1ccc(C(=O)Nc2nnc(SCC(=O)O)s2)cc1	-1.0	71.4*	0.0	-8.5
CCCOC(=O)C1=C(C)NC2=C(C(=O)CC(c3ccc(Cl)cc3)C2)C1c1cc(Br)c(O)c(OCC)c1 (stereo not given)	0.4	0.8	0.3	-8.7
SMILES	GPR151 activ	TEAD-YAP inh	FBW7 act	MITF inh
CCOc1ccc(CN2CCC(N3CCN(Cc4ccccc4)CC3)CC2)cc1	1.0	11.0	0.2	42.1
Nc1nonc1N=NN(Cc1ccc(Cl)cc1Cl)c1nonc1N	2.2	10.2	-0.1	72.8*
Cc1ccc(-c2cnn3c(N4CCC[C@H]4CO)ccnc23)cc1	-2.0	96.2*	-0.1	-19.2
CCSc1nnc(C2CCN(CC(=O)Nc3cccc4ccccc34)CC2)n1C	-0.5	4.4	2.8*	1.0
NC(=O)c1ccccc1Nc1ccnc(Nc2ccc(N3CCOCC3)cc2)c1	0.1	26.7	-0.3	-5.5
CC1=C(C#N)C(=O)N(C)C(=O)/C1=C/c1ccc(-c2ccccc2C(=O)O)o1	-0.5	2.9	-0.3	20.0
COc1cc(Br)c(Nc2nc(-c3sc(NC(=O)c4ccccc4)nc3C)cs2)c(Br)c1	-5.0	42.0*	0.0	1.8
CCN(CC)c1ccc(-c2c3cc(O)c(=O)cc-3oc3cc(O)c(O)cc23)cc1	-2.2	10.3	-0.3	109.9*
Nc1cccc(-c2ncc(C(=O)Nc3ccccc3)s2)c1	-1.2	7.4	-0.1	0.2
O=C(O)CCc1ccc(-c2ccc(Br)cc2)o1	-2.0	-4.3	0.1	55.7*
Fc1ccccc1-c1cn2c3c(nnc2n1)CCCC3	-0.7	92.1*	-0.1	-1.3
Cc1ccc(CN2CCN(C/C=C/C(C)C)CC2CCO)o1 (stereo not given)	-1.4	-3.2	0.2	3.1

Assay outcomes from PubChem BioAssay.
